Some test systems named below: DU-145 prostate; K-562 leukemia; MALME-3M melanoma; MDA-MB-231 breast; RXF 393 renal; SF-268 CNS; SF-295 CNS; SF-539 CNS; UACC-257 melanoma; M14 melanoma.
Common to all, as to assay: NCI-60 one-dose screen, 48 h (100 = growth as untreated, 0 = no growth, -100 = all killed)
What all share (details): 10 µM unless noted

The structures appear in SMILES notation. Compounds without any hit were thinned out: in the full panel of roughly 83,000, 20% have a hit.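 48-hour exposure, single concentration, 96-well plates; percent growth endpoint where 0 means no net growth. Active: below 10.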 A number with no mark means an inactive call. The source made the active and inactive calls.

On to `C=C(C)[C@@H]1CC[C@]2(C(=O)NC3CCCCC3)CC[C@]3(C)[C@H](CC[C@@H]4[C@@]5(C)CCCNC(C)(C)[C@@H]5CC[C@]43C)[C@@H]12`, for which the growth was 59% in the assay with DU-145 prostate; -8.4% (active) in the assay with K-562 leukemia; -6.88% (active) in the assay with MALME-3M melanoma; 52.7% in the assay on MDA-MB-231 breast; 56.6% in the assay on RXF 393 renal; 78.4% in the assay on SF-268 CNS. In addition, the growth with SF-295 CNS was 96.9%; with SF-539 CNS, 63.4%; in the assay with UACC-257 melanoma, -9.57% (active); with M14 melanoma, -52.3% (active).

As for `S=C(c1ccc2c(c1)OCO2)N1CCN(c2ccccc2Cl)CC1`, the growth in the assay on DU-145 prostate was 105%; in the assay on K-562 leukemia, 108%; in the assay on MALME-3M melanoma, 72%; in the assay with MDA-MB-231 breast, 98.7%; in the assay on RXF 393 renal it was 109%; with SF-268 CNS it was 94%. Besides, the growth in the assay on SF-295 CNS is 118%; in the assay on SF-539 CNS it was 102%; with UACC-257 melanoma, 96.2%; in the assay on M14 melanoma, 99.3%.

For the compound `O=C(Nc1cccc(Oc2nnc(Cl)c3ccccc23)c1)Nc1ccc(Cl)c(C(F)(F)F)c1`, the growth was -5.14% (active) with DU-145 prostate; -8.66% (active) in the assay with K-562 leukemia; -49.9% (active) in the assay on MALME-3M melanoma; -57.3% (active) in the assay with MDA-MB-231 breast; -62.3% (active) in the assay on RXF 393 renal; -32.2% (active) in the assay with SF-268 CNS. The growth in the assay on SF-295 CNS is -56.3% (active); with SF-539 CNS, -73.4% (active); in the assay with UACC-257 melanoma, -68.4% (active); in the assay with M14 melanoma, -62.8% (active).

For `N#C/C(=C\c1ccc2c(c1)OCO2)n1nnc2cc(F)c(F)cc21`, the growth with DU-145 prostate is 36.7%; in the assay on K-562 leukemia, 18%; in the assay on MALME-3M melanoma, 70.8%; in the assay with MDA-MB-231 breast, 80.1%; with RXF 393 renal, 32.3%; in the assay on SF-268 CNS, 74.3%. The growth was 102% in the assay with SF-295 CNS, 84.5% in the assay with SF-539 CNS, 75% in the assay with UACC-257 melanoma and 57% in the assay on M14 melanoma.

For `Cc1ccc(S(=O)(=O)NCC[C@@H]2C[C@H]2c2cc3ccccc3s2)cc1`, the growth with DU-145 prostate is 101%; in the assay on K-562 leukemia it was 85.1%; in the assay on MALME-3M melanoma, 99.8%; with MDA-MB-231 breast it was 92.5%; in the assay with RXF 393 renal, 103%; in the assay on SF-268 CNS it was 93.3%. For the same compound, the growth was 103% in the assay with SF-295 CNS, 98.3% with SF-539 CNS, 108% with UACC-257 melanoma and 108% with M14 melanoma.

On to `CCN(CC)CCN1C(=O)c2c(c(C)c3c(oc4cc(O)ccc43)c2C)C1=O`, for which the growth in the assay on DU-145 prostate was -89.2% (active); with K-562 leukemia, -58.5% (active); in the assay with MALME-3M melanoma it was 84.2%; in the assay on MDA-MB-231 breast, -68.7% (active); with RXF 393 renal it was 79.4%; with SF-268 CNS, 74.5%. For the same compound, the growth with SF-295 CNS was 103%; in the assay on SF-539 CNS, 90.8%; with UACC-257 melanoma, 97.7%; in the assay with M14 melanoma, -79.3% (active).

As to `Cc1nc2ccccc2n1CC1NC(=O)NC1=O` (stereo not given), the growth in the assay on DU-145 prostate is 110%; with K-562 leukemia, 99.9%; in the assay on MALME-3M melanoma, 102%; with MDA-MB-231 breast, 102%; in the assay on RXF 393 renal, 103%; in the assay on SF-268 CNS it was 96.1%. For the same compound, the growth in the assay on SF-295 CNS was 107%; with SF-539 CNS, 99.4%; in the assay on UACC-257 melanoma it was 99.1%; in the assay with M14 melanoma, 105%.

Consider `COC1=C(OC)C(=O)C(OC)=C(OC)C1=O`, for which the growth in the assay on DU-145 prostate was 101%; with K-562 leukemia, 87.2%; with MALME-3M melanoma, 101%; in the assay with MDA-MB-231 breast, 46.3%; in the assay on RXF 393 renal it was 95%; in the assay on SF-268 CNS it was 94.4%. The growth is 97.7% in the assay with SF-295 CNS, 114% in the assay with SF-539 CNS, 107% in the assay on UACC-257 melanoma and 105% in the assay on M14 melanoma.

For the compound `Cc1ccc(N2CCN(C(=S)c3cccs3)CC2)cc1`, the growth in the assay with DU-145 prostate was 108%; with K-562 leukemia it was 89.1%; with MALME-3M melanoma, 100%; in the assay with MDA-MB-231 breast it was 97.1%; in the assay with RXF 393 renal it was 111%; in the assay with SF-268 CNS, 107%. For the same compound, the growth is 103% in the assay on SF-295 CNS, 101% in the assay on SF-539 CNS, 101% in the assay on UACC-257 melanoma and 103% in the assay on M14 melanoma.

`O=C(CCc1nnc(CN(c2ccccc2)c2ccccc2)o1)c1nc2ccccc2[nH]1`: the growth with DU-145 prostate is 104%; with K-562 leukemia, 76.3%; in the assay on MALME-3M melanoma it was 94.3%; in the assay on MDA-MB-231 breast, 75.3%; in the assay with RXF 393 renal, 113%; in the assay on SF-268 CNS it was 93.6%. Moreover, the growth is 95.6% in the assay on SF-295 CNS, 97.5% in the assay on SF-539 CNS, 103% in the assay on UACC-257 melanoma and 102% in the assay with M14 melanoma.

Regarding `Cc1c(O)cc(-c2cnc(N/N=C\c3ccc(Cl)cc3)s2)c(O)c1C`, the growth was 100% with DU-145 prostate; 72.2% in the assay on K-562 leukemia; 107% in the assay on MALME-3M melanoma; 95.4% in the assay with MDA-MB-231 breast; 81.3% in the assay on RXF 393 renal; 92.4% with SF-268 CNS. For the same compound, the growth in the assay on SF-295 CNS was 99.9%; with SF-539 CNS it was 78.8%; with UACC-257 melanoma, 91.2%; with M14 melanoma it was 96.2%.

As to `CCN(CC)CCCC(C)Nc1c2ccc(Cl)cc2nc2ccc(O)cc12` (stereo not given), the growth was 41.3% in the assay with DU-145 prostate; -3.7% (active) in the assay with K-562 leukemia; 51.2% in the assay with MALME-3M melanoma; 47.4% in the assay with MDA-MB-231 breast; -19.9% (active) with RXF 393 renal; 58.5% in the assay on SF-268 CNS. Besides, the growth in the assay on SF-295 CNS is 61%; with SF-539 CNS it was 15.6%; in the assay with UACC-257 melanoma it was -58.4% (active); with M14 melanoma, 14.2%.

For the compound `CC1=C([Se]CC(OC(=O)CC[Se]c2ccccc2)C(=O)NCCCCCC(=O)OCc2ccccc2)C(=O)c2ccccc2C1=O` (stereo not given), the growth in the assay on DU-145 prostate is 22.1%; in the assay on K-562 leukemia, 39.5%; in the assay on MALME-3M melanoma, -31.3% (active); in the assay with MDA-MB-231 breast it was 32.3%; in the assay with RXF 393 renal it was 35%; in the assay with SF-268 CNS, 4.54% (active). The growth in the assay on SF-295 CNS was -7.86% (active); in the assay with SF-539 CNS, 15.3%; in the assay with UACC-257 melanoma, 35.9%; in the assay on M14 melanoma, -36.8% (active).

As for `CN(C)CC1=NC2SC=C(c3ccccc3)C2C(=O)N1CC#N` (stereo not given), the growth was 111% in the assay with DU-145 prostate; 60% in the assay on K-562 leukemia; 83.1% in the assay on MALME-3M melanoma; 92% in the assay with MDA-MB-231 breast; 81.3% in the assay with RXF 393 renal; 109% in the assay with SF-268 CNS. Moreover, the growth was 99.2% in the assay with SF-295 CNS, 101% in the assay with SF-539 CNS, 108% with UACC-257 melanoma and 105% in the assay with M14 melanoma.

Values taken from PubChem BioAssay (NCI).
